# Test results: PubChem BioAssay AID1159580 (chemical genetic matrix, 2015)
# “And” between values parts separate entries of the source, which are not always exact repeats. Identical values can stand only once. Among all 5,500 compounds or so, about 2,000 (36%) were called active. Another 18% or so got no clear call; they are omitted. The list shows a part of the results. Values without a mark were called inactive. No stated cut-off is given here; in the data, active means normalized growth mostly below about 0.91 (no sharp cut-off); inconclusive means no clear call, values can overlap the other calls; inactive means mostly above about 0.92.
# Assay: chemical genetic growth profiling, strain panel (AID 1159580);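 further: tested at 20 µM; growth read once vehicle control cultures reached saturation at 30 °C; 1 = growth at the plate median or of vehicle wells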
# Settings: S. cerevisiae deletion strains, growth OD
compound,measurement,setting,value
CC(=O)O[C@H]1C(=O)[C@@]2(C)C([C@H](OC(=O)c3ccccc3)[C@]3(O)C[C@H](OC(=O)[C@H](O)[C@@H](NC(=O)c4ccccc4)c4ccccc4)C(C)=C1C3(C)C)[C@]1(OC(C)=O)CO[C@@H]1C[C@@H]2O (stereo partly specified),normalized growth,"locus YAL013W, strain DEP1, stronger effect = lower value",1.08
same,normalized growth,"locus YAL021C, strain ccr4, stronger effect = lower value",0.995
same,normalized growth,"locus YAL026C, strain drs2, stronger effect = lower value",0.979
same,normalized growth,"locus YAL030W, strain snc1, stronger effect = lower value",1
same,normalized growth,"locus YBL061C, strain skt5, stronger effect = lower value",1.01
same,normalized growth,"locus YBR009C, strain hhf1, stronger effect = lower value",0.989
same,normalized growth,"locus YBR021W, strain FUR4, stronger effect = lower value",1.05
same,normalized growth,"locus YBR023C, strain chs3, stronger effect = lower value",1.01
same,normalized growth,"locus YBR171W, strain sec66, stronger effect = lower value",0.991
same,normalized growth,"locus YBR229C, strain ROT2, stronger effect = lower value",1.02
same,normalized growth,"locus YBR231C, strain swc5, stronger effect = lower value",1.02
same,normalized growth,"locus YBR279W, strain paf1, stronger effect = lower value",0.994
same,normalized growth,"locus YCL011C, strain gbp2, stronger effect = lower value",1.02
same,normalized growth,"locus YCL016C, strain dcc1, stronger effect = lower value",1.04
same,normalized growth,"locus YCL029C, strain bik1, stronger effect = lower value",1.05
same,normalized growth,"locus YCL061C, strain MRC1, stronger effect = lower value",1.01
same,normalized growth,"locus YCL069W, strain vba3, stronger effect = lower value",1.01
same,normalized growth,"locus YCR088W, strain abp1, stronger effect = lower value",1
same,normalized growth,"locus YDL005C, strain med2, stronger effect = lower value",1
same,normalized growth,"locus YDL035C, strain GPR1, stronger effect = lower value",1.06
same,normalized growth,"locus YDL040C, strain nat1, stronger effect = lower value",1
same,normalized growth,"locus YDL074C, strain BRE1, stronger effect = lower value",1.05
same,normalized growth,"locus YDL101C, strain DUN1, stronger effect = lower value",1.03
same,normalized growth,"locus YDL134C, strain PPH21, stronger effect = lower value",1.03
same,normalized growth,"locus YDL185W, strain tfp1, stronger effect = lower value",0.936
same,normalized growth,"locus YDL192W, strain arf1, stronger effect = lower value",1.14 [resistant] (active)
same,normalized growth,"locus YDR001C, strain nth1, stronger effect = lower value",1.02
same,normalized growth,"locus YDR069C, strain doa4, stronger effect = lower value",0.975
same,normalized growth,"locus YDR101C, strain arx1, stronger effect = lower value",1.07
same,normalized growth,"locus YDR137W, strain rgp1, stronger effect = lower value",1.02
same,normalized growth,"locus YDR150W, strain NUM1, stronger effect = lower value",1.03
same,normalized growth,"locus YDR159W, strain sac3, stronger effect = lower value",0.975
same,normalized growth,"locus YDR162C, strain NBP2, stronger effect = lower value",1.04
same,normalized growth,"locus YDR195W, strain ref2",0.994
same,normalized growth,"locus YDR297W, strain sur2, stronger effect = lower value",0.996
same,normalized growth,"locus YDR318W, strain mcm21, stronger effect = lower value",1.07
same,normalized growth,"locus YDR334W, strain swr1, stronger effect = lower value",1
same,normalized growth,"locus YDR335W, strain msn5, stronger effect = lower value",1
same,normalized growth,"locus YDR388W, stronger effect = lower value",1.06
same,normalized growth,"locus YDR392W, strain spt3, stronger effect = lower value",0.79
same,normalized growth,"locus YDR502C, strain sam2, stronger effect = lower value",1.16 [resistant] (active)
same,normalized growth,"locus YEL003W, strain gim4, stronger effect = lower value",0.979
same,normalized growth,"locus YEL037C, strain rad23, stronger effect = lower value",1.02
same,normalized growth,"locus YEL061C, strain CIN8 (second series), stronger effect = lower value",0.989
same,normalized growth,"locus YEL061C, strain CIN8, stronger effect = lower value",1.05
same,normalized growth,"locus YER015W, strain faa2, stronger effect = lower value",0.997
same,normalized growth,"locus YER016W, strain bim1, stronger effect = lower value",1.01
same,normalized growth,"locus YER110C, stronger effect = lower value",1.1
same,normalized growth,"locus YER111C, strain swi4, stronger effect = lower value",1.02
same,normalized growth,"locus YER155C, strain BEM2 (second series), stronger effect = lower value",0.824 (active)
same,normalized growth,"locus YER155C, strain BEM2, stronger effect = lower value",1.03
same,normalized growth,"locus YER167W, strain BCK2, stronger effect = lower value",1.04
same,normalized growth,"locus YFR010W, strain ubp6, stronger effect = lower value",0.988
same,normalized growth,"locus YGL078C, strain dbp3, stronger effect = lower value",1.02
same,normalized growth,"locus YGL086W, strain mad1, stronger effect = lower value",0.944
same,normalized growth,"locus YGL167C, strain pmr1, stronger effect = lower value",0.994
same,normalized growth,"locus YGL173C, strain kem1, stronger effect = lower value",1
same,normalized growth,"locus YGL227W, strain vid30, stronger effect = lower value",1.02
same,normalized growth,"locus YGL240W, strain doc1, stronger effect = lower value",0.968
same,normalized growth,"locus YGL248W, strain PDE1, stronger effect = lower value",1.03
same,normalized growth,"locus YGL253W, strain hxk2, stronger effect = lower value",0.95
same,normalized growth,"locus YGR078C, strain PAC10, stronger effect = lower value",1.04
same,normalized growth,"locus YGR135W, strain pre9, stronger effect = lower value",1.05
same,normalized growth,"locus YGR229C, strain SMI1, stronger effect = lower value",1.13
same,normalized growth,"locus YGR252W, strain gcn5, stronger effect = lower value",1.13
same,normalized growth,"locus YHR013C, strain ard1, stronger effect = lower value",0.991
same,normalized growth,"locus YHR027C, strain rpn1, stronger effect = lower value",0.988
same,normalized growth,"locus YHR030C, strain SLT2, stronger effect = lower value",1.03 and 0.96
same,normalized growth,"locus YHR079C, strain IRE1 (second series), stronger effect = lower value",1.03
same,normalized growth,"locus YHR079C, strain IRE1, stronger effect = lower value",1
same,normalized growth,"locus YHR094C, strain hxt1, stronger effect = lower value",1.05
same,normalized growth,"locus YHR129C, strain ARP1, stronger effect = lower value",1.03
same,normalized growth,"locus YHR142W, strain chs7, stronger effect = lower value",1
same,normalized growth,"locus YHR200W, strain rpn10, stronger effect = lower value",1.17 [resistant] (active)
same,normalized growth,"locus YIL066C, strain RNR3, stronger effect = lower value",1.03
same,normalized growth,"locus YIL073C, strain SPO22, stronger effect = lower value",1.04
same,normalized growth,"locus YIL125W, strain kgd1, stronger effect = lower value",1.06
same,normalized growth,"locus YIR030C, strain dcg1, stronger effect = lower value",1.09 [resistant] (active)
same,normalized growth,"locus YJL092W, strain hpr5, stronger effect = lower value",1.01
same,normalized growth,"locus YJL095W, strain BCK1 (second series), stronger effect = lower value",1
same,normalized growth,"locus YJL095W, strain BCK1, stronger effect = lower value",1.03 and 0.973
same,normalized growth,"locus YJL115W, strain asf1, stronger effect = lower value",1.01
same,normalized growth,"locus YJL129C, strain trk1, stronger effect = lower value",0.992
same,normalized growth,"locus YJL134W, strain LCB3, stronger effect = lower value",1.03
same,normalized growth,"locus YJL154C, strain vps35, stronger effect = lower value",1
same,normalized growth,"locus YJL164C, strain tpk1, stronger effect = lower value",0.969
same,normalized growth,"locus YJL166W, strain qcr8, stronger effect = lower value",1.01
same,normalized growth,"locus YJL168C, strain set2, stronger effect = lower value",1.07 [resistant] (active)
same,normalized growth,"locus YJL187C, strain SWE1 (second series), stronger effect = lower value",1.03
same,normalized growth,"locus YJL187C, strain SWE1, stronger effect = lower value",0.986
same,normalized growth,"locus YJR043C, strain POL32, stronger effect = lower value",1.06
